Reference: PubChem BioAssay AID1117264 (The Scripps Research Institute Molecular Screening Center, 2014)
Out of some 89,000 compounds screened, about 440 (0.49%) were called active.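 The calls were made as follows: active = inhibition above the mean inhibition across all screened compounds plus 3 SD (cut at about 11% in these data); inactive = the rest.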 What follows is part of a selection rich in actives, with near analogues and random picks from the rest.

target: RNA-editing ligase 1, mitochondrial (Trypanosoma brucei brucei) (UniProt P86926); experiment: T. brucei editing ligase REL1 blockade – biochemical, FRET fluorescence, primary screen (AID 1117264); details: TbREL1 RNA ligation, at 9.66 µM, hits give high values;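 also: 0% = plate median of test wells and 100% = NSC42067 control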
Sequence (P86926 whole entry, looked up): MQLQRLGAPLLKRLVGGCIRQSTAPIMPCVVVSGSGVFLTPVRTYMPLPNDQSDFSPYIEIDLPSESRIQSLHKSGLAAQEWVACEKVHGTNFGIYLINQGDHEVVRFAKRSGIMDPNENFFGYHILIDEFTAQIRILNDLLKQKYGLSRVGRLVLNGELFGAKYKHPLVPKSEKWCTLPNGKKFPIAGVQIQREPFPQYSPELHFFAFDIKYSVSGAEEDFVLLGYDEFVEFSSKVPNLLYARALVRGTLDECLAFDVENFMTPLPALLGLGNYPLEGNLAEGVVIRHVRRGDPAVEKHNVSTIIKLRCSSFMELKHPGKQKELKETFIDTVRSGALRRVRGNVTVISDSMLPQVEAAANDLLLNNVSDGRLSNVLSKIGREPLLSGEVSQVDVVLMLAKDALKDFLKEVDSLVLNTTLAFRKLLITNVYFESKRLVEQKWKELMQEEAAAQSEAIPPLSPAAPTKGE

Row | SMILES | inhibition
1 | COc1c(O)cc2oc(-c3ccc(O)c(O)c3)cc(=O)c2c1O | 29.5% (active)
2 | COc1cc(NC(=O)C2CCCN(S(=O)(=O)c3ccc(C(C)(C)C)cc3)C2)cc(OC)c1 (centres undefined) | 5.8% (inactive)
3 | Nc1ccc2nc3c(=O)[nH]c(=S)[nH]c3nc2c1 | 50.5% (active)
4 | O=C(Nc1n[nH]c(C(F)(F)F)n1)c1cccs1 | 0.59% (inactive)
5 | COC(=O)C1=C(C)N(Cc2ccc(F)cc2)C(=S)NC1c1cccc(Cl)c1 (centres undefined) | -6.48% (inactive)
6 | CN1CCN(/N=C2/C(=O)Nc3ccc([N+](=O)[O-])cc32)CC1 | 11.2% (active)
7 | O=C(NC1CCC(O)CC1)c1ccccc1OCc1ccc(F)cc1 (centres undefined) | -4.15% (inactive)
8 | O=C(CSc1ccc([N+](=O)[O-])cn1)Nc1ccc(N2CCOCC2)c(Cl)c1 | 4.47% (inactive)
9 | Cc1ccnc(NC(=O)c2ccco2)n1 | 2% (inactive)
10 | COc1ccc(N2C(=O)c3ccccc3NC2c2ccc(OC)c(CN3CCOCC3)c2)cc1 (centres undefined) | 0.23% (inactive)
11 | Cc1ccc(Nc2nc(N)nc(CN3CCN(Cc4ccccc4)CC3)n2)cc1Cl | -4.51% (inactive)
12 | CC(C#N)OC(=O)c1cccnc1SCC(=O)Nc1ccc2c(c1)OCO2 (centres undefined) | -2.63% (inactive)
13 | COc1ccc(OC)c(NC(=O)c2cccc(S(=O)(=O)N3CCN(C(C)=O)CC3)c2)c1 | -0.85% (inactive)
14 | N/C(=N\OC(=O)Cc1ccc([N+](=O)[O-])cc1)c1ccccn1 | 5.64% (inactive)
15 | Cc1cccc(Nc2nnc(SCC(=O)c3c(N)n(C4CC4)c(=O)[nH]c3=O)s2)c1C | 1.72% (inactive)
16 | COc1ccc(CCNC(=O)CSc2nc3[nH]ncc3c(=O)n2-c2cccc(C(F)(F)F)c2)cc1OC | -1.55% (inactive)
17 | O=C(CCNC(=O)Cn1ccc2ccccc2c1=O)NCCC1=CCCCC1 | -2.59% (inactive)
18 | COc1ccc(N2C(=O)CC(Nc3ccc(F)cc3)C2=O)c([N+](=O)[O-])c1 (centres undefined) | -1.86% (inactive)
19 | Cc1ccccc1NC(=S)N(CCCN1CCOCC1)Cc1cccs1 | -3.36% (inactive)
20 | Cc1ccc(NC(=O)C(C)Sc2nnc(C3CC3)n2C2CC2)cc1S(=O)(=O)N1CCOCC1 (centres undefined) | 5.95% (inactive)
21 | C[C@H](NC(=O)c1[nH]cnc1C(=O)Nc1nccs1)c1ccccc1 | 2.49% (inactive)
22 | CN(CC(=O)Nc1c(Cl)cccc1Cl)C(=O)c1ccncc1 | -0.71% (inactive)

Row | SMILES | inhibition
23 | CC(C)(C)C1C/C(=C/c2ccco2)C(=O)/C(=C/c2ccco2)C1 (centres undefined) | 32.6% (active)
24 | CCOc1ccc(C(=O)CCC(=O)Nc2ccncc2)cc1 | -0.23% (inactive)
25 | CNc1nc(Nc2ccc(C)c(Cl)c2)nc(N)c1[N+](=O)[O-] | 13.4% (active)
26 | Cc1ccc(C(=O)NCC(=O)NCc2cc(=O)n(C)c(=O)n2C)cc1 | 1.66% (inactive)
27 | COCCN(Cc1ccccc1)C(=O)Cc1ccc(S(=O)(=O)N2CCOCC2)s1 | -2.32% (inactive)
28 | CCN(C(=O)CSc1nnc(-c2ccc(OC(F)F)cc2)n1N)C1CCS(=O)(=O)C1 (centres undefined) | -0.55% (inactive)
29 | COc1ccc(N2C(=O)CC(SC(C)C)C2=O)cc1 (centres undefined) | -3.91% (inactive)
30 | CC1CCCCN1C(=O)Cn1c(=O)oc2cc(S(=O)(=O)N3CCCCC3)ccc21 (centres undefined) | -1.44% (inactive)
31 | CSc1ccc(C=Nn2c(-c3ccc(F)cc3)n[nH]c2=S)cc1 | -3.89% (inactive)
32 | COc1ccc(NC(=O)C(Br)C(C)C)cc1 (centres undefined) | -2.35% (inactive)
33 | O=C(Nc1cccnc1)c1cccc(S(=O)(=O)N2CCCC2)c1 | 3.63% (inactive)
34 | COC(=O)[C@@]12CCCCC3=C1N(CCC3)C(=O)[C@H]2CC(=O)NCc1cccc2ccccc12 | -3.03% (inactive)
35 | COC(=O)C1=C(C)N(Cc2cccc(C(F)(F)F)c2)C(=NCc2cccc(C(F)(F)F)c2)NC1c1ccccc1C(F)(F)F (centres undefined) | 17.6% (active)
36 | CC(=O)Nc1ccc(NC(=O)[C@@H](NC(=O)c2cccc(C)c2)C(C)C)cc1 | 1.63% (inactive)
37 | CCCOc1cccc(C(=O)Nc2ccccc2C(=O)N2CCN(C)CC2)c1 | 0.64% (inactive)
38 | Cc1cccc(NC(=S)N2CCCC(c3nc4ccccc4[nH]3)C2)c1 (centres undefined) | -6.41% (inactive)
39 | Cc1c(C(=O)OCC(=O)N2CCCC2=O)oc2ccccc12 | -0.28% (inactive)
40 | O=C(CCCCCN1C(=O)C2C3C=CC(C3)C2C1=O)Nc1ccccn1 (centres undefined) | -1.93% (inactive)
41 | COc1cccc(CNC(=O)COC(=O)CN2C(=O)NC3(CCCCC3C)C2=O)c1 (centres undefined) | 1.52% (inactive)
42 | COc1ccc(NC(=O)CN(C)C(=O)CNC(=O)C2CCCCC2)cc1 | -1.04% (inactive)
43 | CC1(C)Cc2c(sc(NC(=O)C(=O)N3CCOCC3)c2C#N)CO1 | -1.21% (inactive)
44 | Cc1cc(C)cc(NC(=O)NC2CCCCCCC2)c1 | 4.83% (inactive)
